Source: PubChem BioAssay
Values joined by “and” are separate entries in the source; they are usually repeats but may differ in a detail not shown here. Equal values may be shown once. More than one record can exist for a structure, and the calls need not agree. Active and inactive are the calls of the source. Unless noted, how the calls were made is not given here.

What was measured:
[1] = test system: Hepatitis C virus NS3 helicase; test: blockers of NS3h binding to ssDNA – biochemical, fluorescence polarization, LOPAC1280 library, primary screen (AID 687035; in the data active means inhibition above about 37%); conditions: Purified HCV NS3 helicase, Cy5-dT15 ssDNA binding fluorescence polarization; stronger effect = higher value; concentration not given here
[2] = compounds altering Cy5-DNA-NS3h complex signal – biochemical, LOPAC1280, artefact control for HCV NS3 helicase inhibitor project (AID 687037); conditions: Cy5-DNA-NS3h complex fluorescence interference counterscreen
[3] = signal quenchers or enhancers, Cy5 substrate/SSB – biochemical, NIH Clinical Collection, E. coli SSB, artefact control for HCV NS3 helicase inhibitor project (AID 743268); conditions: Cy5-oligo bound E. coli SSB, fluorescence interference
[4] = test system: Hepatitis C virus NS3 helicase; test: blockers of NS3h binding to DNA – biochemical, fluorescence polarization, NIH Clinical Collection, primary screen (AID 743270); conditions: NS3 helicase binding to Cy5-dT15 DNA, stronger effect = higher value, concentration not given here
[5] = target: Single-stranded DNA-binding protein (Escherichia coli (strain K12)) (UniProt P0AGE0); test: SSB-ssDNA binding inhibitors – biochemical, fluorescence polarization, NIH Clinical Collection, counter-screen for HCV NS3 helicase inhibitor project (AID 743271; in the data active means inhibition above about 28%); conditions: E. coli SSB-DNA binding, stronger effect = higher value, concentration not given here
[6] = compounds distorting NS3 helicase fluorescence signal – biochemical, NIH Clinical Collection, artefact control for HCV NS3 helicase inhibitor project (AID 743272); conditions: fluorescence interference counterscreen, HCV NS3 helicase assay; stronger effect = lower value;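 further: HCV NS3 helicase with a Cy5 labelled single stranded DNA probe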
[7] = test system: Neuropilin-2 / VEGF-C interaction (human); test: small molecules blocking Neuropilin-2/VEGF-C interaction – biochemical, microplate binding format, z-score (AID 743281); conditions: microplate NRP2/VEGF-C binding assay; stronger effect = lower value
[8] = Wnt pathway potentiators raising nuclear beta-catenin – imaging, WNT3A-conditioned medium, mouse C2C12, NPC library, primary screen (AID 1117326; in the data active means nuclear beta-catenin stimulation mostly above about 4.2%, no sharp cut-off; inactive means mostly below about 10%); conditions: stronger effect = higher value
[9] = stimulators of insulin release from INS-1E, primary screen, cell-based, 5 mM glucose, NPC library (AID 1117329;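 active means compound raises insulin release from rat beta cells at 5 mM glucose, no numeric limit stated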); conditions: rat INS-1E insulin secretion, at 10 µM, stronger effect = higher value
[10] = growth inhibition of GSK3B-pretreated HCT116 cells – cell-based, CellTiter-Glo, 0.2 to 20 µM (AID 1117336;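 active means compounds lowering colon cancer cell viability after pretreatment blocking the GSK3B kinase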); conditions: HCT116 viability after GSK3B inhibitor, at 20 µM, stronger effect = higher value
[11] = inhibition of endothelial tube formation, primary screen, imaging, VEGF stimulated, CD31 staining, tube area, NPC library (AID 1117340;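 active means compound that reduces growth-factor-driven endothelial tube area in a mixed cell culture, no cutoff stated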); conditions: VEGF-stimulated ADSC/ECFC co-culture, at 10 µM, stronger effect = higher value
[12] = GLP1 release stimulators, primary, NCI-H716, NPC library (AID 1117341;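 active means compound raises GLP1 secretion from the human gut endocrine cells, with no numeric limit stated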); conditions: NCI-H716 cells, at 10 µM, stronger effect = higher value
[13] = HCT116 colon cancer cell growth inhibition, primary screen, CellTiter-Glo luminescence, NPC library (AID 1117342;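 active means compounds that lower survival of HCT116 colon cancer cells in the luminescence readout, no numeric limit stated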); conditions: at 20 µM (top of the series)
[14] = reduced SW480 viability measured with CellTiter-Glo, NPC library, primary (AID 1117343;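 active means compounds that lower viability of the colon cancer cells in the luminescence readout, with no numeric limit stated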); conditions: CellTiter-Glo luminescence; at 20 µM (top of the series)
[15] = NPC library primary testing for decreased DLD-1 cell viability via CellTiter-Glo (AID 1117346;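 active means compounds that lower survival of DLD-1 colon cancer cells in the luminescence readout, no cutoff given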); conditions: DLD-1 viability, CellTiter-Glo luminescence; at 20 µM (top of the series)
[16] = liver-stage malaria parasite load reduction – cell-based, known kinase inhibitor set, luminescence, hepatoma host viability (AID 624392); conditions: Plasmodium liver stage in hepatoma cells, luciferase luminescence, concentration not given here; liver cell % of control: measured here: host liver cell viability; parasite % of control: stronger effect = lower value;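 further: infected cells incubated roughly two days before readout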
[17] = P. berghei load reduction in hepatocytes – cell-based, HepG2, luciferase luminescence, HepG2 viability, primary screen (AID 624349; in the data active means parasite load remaining mostly below about 12%, no sharp cut-off; inactive means mostly above about 10%;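 further: 100% = mean of DMSO negative control wells on the same plate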); conditions: P. berghei liver stage in HepG2, luciferase luminescence, concentration not given here; parasite load remaining: stronger effect = lower value; viability: measured here: HepG2 viability without parasites

CN1CCC(=C2c3ccccc3CC(=O)c3sccc32)CC1
-1.2%: nuclear beta-catenin stimulation ([8]; stimulation, at 2 µM)
inactive: inhibition [1] -3% | fluorescence ratio (interference) [2] 1 | fluorescence ratio [3] 0.97 | inhibition [4] -6.33% | inhibition [5] -0.39% | fluorescence ratio [6] 0.93 | z-score [7] -0.206 | nuclear beta-catenin stimulation ([8]; at 10 µM) 1.3% | insulin secretion stimulation [9] 3.05% | viability decrease [10] 10.7% | tube area decrease [11] -3.1% | GLP1 secretion stimulation [12] 5.2% | inhibition of viability [13] 15.7% | viability decrease (inhibition) [14] 38.1% | viability decrease (inhibition) [15] -6.6%

Cc1nccn1CC1CCc2c(c3ccccc3n2C)C1=O (stereo unspecified)
1.9%: nuclear beta-catenin stimulation ([8]; stimulation, at 2 µM)
inactive: fluorescence ratio [3] 0.99 and 1.12 | inhibition [4] 0.4% and -4.09% | inhibition [5] 3.75% and 1.05% | fluorescence ratio [6] 0.97 and 1.02 | z-score [7] -0.188 | nuclear beta-catenin stimulation ([8]; at 10 µM) -0.2% | insulin secretion stimulation [9] -1.6% | viability decrease [10] -7% | tube area decrease [11] 1.5% | GLP1 secretion stimulation [12] -1.9% | inhibition of viability [13] 24.8% | viability decrease (inhibition) [14] -3.2% | viability decrease (inhibition) [15] -8%

COc1ccc2nc(S(=O)Cc3ncc(C)c(OC)c3C)[nH]c2c1 (stereo unspecified)
inactive: fluorescence ratio [3] 1.02 | inhibition [4] -1.97% | inhibition [5] -3.54% | fluorescence ratio [6] 0.98 | z-score [7] -0.241 | nuclear beta-catenin stimulation ([8]; at 10 µM) 8.5% | insulin secretion stimulation [9] 0.4% | viability decrease [10] 13.3% | tube area decrease [11] 29.3% | GLP1 secretion stimulation [12] 1.7% | inhibition of viability [13] -0.23% | viability decrease (inhibition) [14] -451% | viability decrease (inhibition) [15] -12.7%
4.5%: nuclear beta-catenin stimulation ([8]; stimulation, at 2 µM)

COc1cc2c(N3CCN(C(=O)Nc4ccc(OC(C)C)cc4)CC3)ncnc2cc1OCCCN1CCCCC1
-1.8%: nuclear beta-catenin stimulation ([8]; stimulation, at 2 µM)
active: viability decrease [10] 75.1% | inhibition of viability [13] 93.9%
inactive: parasite % of control [16] 32.5% and 57.6% and 55.2% | nuclear beta-catenin stimulation ([8]; at 10 µM) 1.7% | insulin secretion stimulation [9] 7% | tube area decrease [11] 11% | GLP1 secretion stimulation [12] 11.5% | viability decrease (inhibition) [14] 38.5% | viability decrease (inhibition) [15] 10.1%
61.6% and 84.6% and 95.9%: liver cell % of control [16]

COCCCC/C(=N\OCCN)c1ccc(C(F)(F)F)cc1
63.8%: viability [17]
inactive: parasite load remaining [17] 94.5% | outcome [7] | nuclear beta-catenin stimulation ([8]; at 10 µM) 0.8% | insulin secretion stimulation [9] 1.6% | viability decrease [10] -112% | tube area decrease [11] -2.4% | GLP1 secretion stimulation [12] -1.9% | inhibition of viability [13] 37.3% | viability decrease (inhibition) [14] 15.4% | viability decrease (inhibition) [15] 23.5%
0.4%: nuclear beta-catenin stimulation ([8]; stimulation, at 2 µM)

CC(C)NCC(O)COc1ccc(CCOCC2CC2)cc1 (stereo unspecified)
inactive: inhibition [1] -6% | fluorescence ratio (interference) [2] 0.9 | fluorescence ratio [3] 1.03 | inhibition [4] 5.94% | inhibition [5] 3.75% | fluorescence ratio [6] 0.95 | z-score [7] -0.0183 | nuclear beta-catenin stimulation ([8]; at 10 µM) 3.6% | insulin secretion stimulation [9] -1.4% | viability decrease [10] -6.1% | tube area decrease [11] 26% | GLP1 secretion stimulation [12] 1.9% | inhibition of viability [13] 14.2% | viability decrease (inhibition) [14] 10.9% | viability decrease (inhibition) [15] 2.1%
3.7%: nuclear beta-catenin stimulation ([8]; stimulation, at 2 µM)

COC(=O)C1=C(C)NC(C)=C(C(=O)OCC(C)C)C1c1ccccc1[N+](=O)[O-] (stereo unspecified)
inactive: fluorescence ratio [3] 0.95 | inhibition [4] 4.36% | inhibition [5] -0.87% | fluorescence ratio [6] 0.91 | z-score [7] -0.886 | nuclear beta-catenin stimulation ([8]; at 10 µM) 6% | insulin secretion stimulation [9] 1.25% | tube area decrease [11] 15.6% | GLP1 secretion stimulation [12] 1.3%
3.3%: nuclear beta-catenin stimulation ([8]; stimulation, at 2 µM)
active: viability decrease [10] 102% | inhibition of viability [13] 97.8% | viability decrease (inhibition) [14] 122% | viability decrease (inhibition) [15] 86.2%

CCOC(=O)[C@H](CCc1ccccc1)N[C@@H](C)C(=O)N1[C@H](C(=O)O)C[C@@H]2CCC[C@@H]21
1.9%: nuclear beta-catenin stimulation ([8]; stimulation, at 2 µM)
0.79 (active) and 1.02 (inactive): fluorescence ratio [6]
inactive: fluorescence ratio [3] 1.01 and 1.04 | inhibition [4] -1.98% and -3.18% | inhibition [5] -0.1% and -0.48% | z-score [7] -0.497 | nuclear beta-catenin stimulation ([8]; at 10 µM) 0.8% | insulin secretion stimulation [9] 1.25% | viability decrease [10] 13.8% | tube area decrease [11] -11% | GLP1 secretion stimulation [12] 2.1% | inhibition of viability [13] 6.1% | viability decrease (inhibition) [14] -19% | viability decrease (inhibition) [15] -0.3%

COc1cc2nc(N3CCN(C(=O)C4COc5ccccc5O4)CC3)nc(N)c2cc1OC (stereo unspecified)
inactive: inhibition [1] -4% | fluorescence ratio (interference) [2] 1 | fluorescence ratio [3] 1.06 | inhibition [4] -1.36% | inhibition [5] -2% | fluorescence ratio [6] 0.9 | nuclear beta-catenin stimulation ([8]; at 10 µM) 38% | insulin secretion stimulation [9] -0.7%
2.3%: nuclear beta-catenin stimulation ([8]; stimulation, at 2 µM)
active: viability decrease [10] 100% | tube area decrease [11] 85.3% | GLP1 secretion stimulation [12] 25.7% | inhibition of viability [13] 101% | viability decrease (inhibition) [14] 142% | viability decrease (inhibition) [15] 103%

CC(C)[C@H](N)C(=O)OCCOCn1cnc2c(=O)[nH]c(N)nc21
2.1%: nuclear beta-catenin stimulation ([8]; stimulation, at 2 µM)
inactive: parasite load remaining [17] 172% and 103% and 32.5% | fluorescence ratio [3] 1.06 | inhibition [4] -4.36% | inhibition [5] -4.72% | fluorescence ratio [6] 1.03 | outcome [7] | nuclear beta-catenin stimulation ([8]; at 10 µM) 0.1% | insulin secretion stimulation [9] 4.1% | viability decrease [10] 4.4% | tube area decrease [11] -8.9% | GLP1 secretion stimulation [12] 2.5% | inhibition of viability [13] -1% | viability decrease (inhibition) [14] 4.3% | viability decrease (inhibition) [15] -6.2%
88% and 76.1% and 74%: viability [17]

CC(Cc1ccccc1)(NC(=O)CN)c1ccccc1 (stereo unspecified)
74.8%: viability [17]
inactive: parasite load remaining [17] 118% | fluorescence ratio [3] 1.07 | inhibition [4] 5.15% | inhibition [5] 6.83% | fluorescence ratio [6] 1.03 | z-score [7] 1.57 | nuclear beta-catenin stimulation ([8]; at 10 µM) 0.8% | insulin secretion stimulation [9] 2.2% | viability decrease [10] -5.9% | tube area decrease [11] -10.6% | GLP1 secretion stimulation [12] 0.5% | inhibition of viability [13] 13.7% | viability decrease (inhibition) [14] 17.1% | viability decrease (inhibition) [15] 19.6%
0%: nuclear beta-catenin stimulation ([8]; stimulation, at 2 µM)

CCOC(=O)C1=C(C)NC(C)=C(C(=O)OC)C1c1cccc(Cl)c1Cl (stereo unspecified)
inactive: inhibition [1] -1% | fluorescence ratio (interference) [2] 1 | nuclear beta-catenin stimulation ([8]; at 10 µM) 35.8% | insulin secretion stimulation [9] 3.1% | GLP1 secretion stimulation [12] 5.3%
7.4%: nuclear beta-catenin stimulation ([8]; stimulation, at 2 µM)
active: viability decrease [10] 113% | tube area decrease [11] 58.1% | inhibition of viability [13] 110% | viability decrease (inhibition) [14] 139% | viability decrease (inhibition) [15] 95.6%

CCN(CC)CCNC(=O)c1cc(Cl)c(N)cc1OC
-1.4%: nuclear beta-catenin stimulation ([8]; stimulation, at 2 µM)
inactive: inhibition [1] -4% | fluorescence ratio (interference) [2] 1 | fluorescence ratio [3] 1.01 | inhibition [4] -3.18% | inhibition [5] -0.48% | fluorescence ratio [6] 0.98 | nuclear beta-catenin stimulation ([8]; at 10 µM) 0.2% | insulin secretion stimulation [9] 3.1% | viability decrease [10] -11.3% | tube area decrease [11] 12.6% | GLP1 secretion stimulation [12] 0.3% | inhibition of viability [13] -2.1% | viability decrease (inhibition) [14] -17.7% | viability decrease (inhibition) [15] 6%

CN1CCN2c3ccccc3Cc3ccccc3C2C1 (stereo unspecified)
inactive: parasite load remaining [17] 78.7% and 106% and 104% | inhibition [1] -3% | fluorescence ratio (interference) [2] 0.9 | nuclear beta-catenin stimulation ([8]; at 10 µM) 0.3% | viability decrease [10] 6.5% | tube area decrease [11] 26.3% | GLP1 secretion stimulation [12] 3.1% | inhibition of viability [13] 20.5% | viability decrease (inhibition) [15] 6.6%
-0.9%: nuclear beta-catenin stimulation ([8]; stimulation, at 2 µM)
active: insulin secretion stimulation [9] 43.4% | viability decrease (inhibition) [14] 76%
